# Test results published in article PMC7862700, “An all-to-all approach to the identification of sequence-specific readers for epigenetic DNA modifications on cytosine”.
# Key:
# Assay in all cases: DAPPL (digital affinity profiling via proximity ligation, sequencing); 10 mM Tris-HCl pH 7.5, 50 mM NaCl, 1 mM DTT, 4% glycerol, room temperature, 30 min; GST-TFs on glutathione beads, 16-mer random dsDNA library, 0.1% formaldehyde crosslink after washing; high values mean tight binding
# FLI1 = biological target: T1, FLI1 (Homo sapiens, UniProt Q01543 1-452); settings: protein: recombinant; tags: N-terminal GST; dsDNA, one strand shown
# T1 sequence: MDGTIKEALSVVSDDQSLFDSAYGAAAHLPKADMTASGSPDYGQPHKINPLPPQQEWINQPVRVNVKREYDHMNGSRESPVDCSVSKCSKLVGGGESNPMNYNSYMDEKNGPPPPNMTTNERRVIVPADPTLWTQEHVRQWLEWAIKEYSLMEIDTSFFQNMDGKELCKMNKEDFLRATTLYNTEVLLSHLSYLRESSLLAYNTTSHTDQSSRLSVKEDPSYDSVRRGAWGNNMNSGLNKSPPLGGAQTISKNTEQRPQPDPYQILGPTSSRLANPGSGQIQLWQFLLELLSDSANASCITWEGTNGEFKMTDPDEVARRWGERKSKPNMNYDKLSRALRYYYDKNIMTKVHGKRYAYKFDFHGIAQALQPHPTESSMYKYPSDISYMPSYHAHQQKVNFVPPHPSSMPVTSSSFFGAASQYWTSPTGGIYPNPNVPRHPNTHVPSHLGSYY
# Summary of the method: (§1)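 Yeast served to express human transcription factors as GST fusions, which were then captured on glutathione beads and labelled with DNA barcodes. Pooled with a tag-only sample, they were incubated with 200 nmole of a 16-mer random double-stranded DNA library for 30 min at room temperature in Tris/NaCl/DTT/glycerol buffer, washed, crosslinked with 0.1% formaldehyde, ligated by proximity, amplified by PCR and sequenced. Dividing each hexamer's read frequency for a factor by its frequency for the tag-only sample gives the binding signal.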
# ELK1 = biological target: T2, ELK1 (Homo sapiens, UniProt P19419 1-428); settings: protein: recombinant; tags: N-terminal GST; dsDNA, one strand shown
# T2 sequence: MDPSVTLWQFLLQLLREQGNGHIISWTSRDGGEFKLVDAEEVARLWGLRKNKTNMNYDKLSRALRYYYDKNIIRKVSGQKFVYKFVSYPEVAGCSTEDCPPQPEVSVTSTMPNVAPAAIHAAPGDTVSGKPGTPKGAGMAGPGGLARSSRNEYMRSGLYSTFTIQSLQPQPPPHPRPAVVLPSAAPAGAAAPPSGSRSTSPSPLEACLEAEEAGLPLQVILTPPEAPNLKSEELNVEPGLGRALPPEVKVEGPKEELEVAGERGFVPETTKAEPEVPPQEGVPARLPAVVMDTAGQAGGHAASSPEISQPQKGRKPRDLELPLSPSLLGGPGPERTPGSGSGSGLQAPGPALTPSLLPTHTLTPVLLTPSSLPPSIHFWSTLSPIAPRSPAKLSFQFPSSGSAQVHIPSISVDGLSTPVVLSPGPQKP
# Summary of the method: as §1
# GABPA = biological target: T3, GABPA (Homo sapiens, UniProt Q06546 1-454); settings: protein: recombinant; tags: N-terminal GST; dsDNA, one strand shown
# T3 sequence: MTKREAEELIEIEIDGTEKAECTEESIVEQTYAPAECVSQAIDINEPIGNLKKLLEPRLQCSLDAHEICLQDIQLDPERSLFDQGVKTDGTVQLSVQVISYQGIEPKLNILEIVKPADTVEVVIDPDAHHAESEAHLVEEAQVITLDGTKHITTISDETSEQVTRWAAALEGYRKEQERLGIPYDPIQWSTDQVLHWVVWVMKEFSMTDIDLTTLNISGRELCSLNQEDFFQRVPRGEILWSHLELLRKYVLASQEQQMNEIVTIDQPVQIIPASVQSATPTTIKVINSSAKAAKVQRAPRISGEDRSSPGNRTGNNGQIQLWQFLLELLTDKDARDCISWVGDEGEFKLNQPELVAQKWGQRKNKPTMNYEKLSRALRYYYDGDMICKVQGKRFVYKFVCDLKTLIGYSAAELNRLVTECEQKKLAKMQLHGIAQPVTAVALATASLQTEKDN
# Summary of the method: as §1
# ERG = biological target: T4, ERG (Homo sapiens, UniProt P11308 1-479); settings: protein: recombinant; tags: N-terminal GST; dsDNA, one strand shown
# T4 sequence: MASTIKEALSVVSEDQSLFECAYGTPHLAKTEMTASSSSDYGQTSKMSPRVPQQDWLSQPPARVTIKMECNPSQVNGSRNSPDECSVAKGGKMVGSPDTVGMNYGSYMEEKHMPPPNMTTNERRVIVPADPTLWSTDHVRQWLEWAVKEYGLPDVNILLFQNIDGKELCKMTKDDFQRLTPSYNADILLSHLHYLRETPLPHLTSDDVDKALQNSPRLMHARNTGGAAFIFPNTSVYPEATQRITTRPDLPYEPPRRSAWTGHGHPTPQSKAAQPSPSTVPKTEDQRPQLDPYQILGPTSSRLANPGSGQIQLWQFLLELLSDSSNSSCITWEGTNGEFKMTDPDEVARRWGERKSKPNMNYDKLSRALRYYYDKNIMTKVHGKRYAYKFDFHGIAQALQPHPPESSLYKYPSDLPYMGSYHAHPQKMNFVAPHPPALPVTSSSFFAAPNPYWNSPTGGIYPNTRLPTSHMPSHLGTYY
# Summary of the method: as §1
# ELF1 = ELF1 (Homo sapiens, UniProt P32519 1-619); settings: protein: recombinant; tags: N-terminal GST; dsDNA, one strand shown
# Sequence of ELF1 (P32519 whole entry): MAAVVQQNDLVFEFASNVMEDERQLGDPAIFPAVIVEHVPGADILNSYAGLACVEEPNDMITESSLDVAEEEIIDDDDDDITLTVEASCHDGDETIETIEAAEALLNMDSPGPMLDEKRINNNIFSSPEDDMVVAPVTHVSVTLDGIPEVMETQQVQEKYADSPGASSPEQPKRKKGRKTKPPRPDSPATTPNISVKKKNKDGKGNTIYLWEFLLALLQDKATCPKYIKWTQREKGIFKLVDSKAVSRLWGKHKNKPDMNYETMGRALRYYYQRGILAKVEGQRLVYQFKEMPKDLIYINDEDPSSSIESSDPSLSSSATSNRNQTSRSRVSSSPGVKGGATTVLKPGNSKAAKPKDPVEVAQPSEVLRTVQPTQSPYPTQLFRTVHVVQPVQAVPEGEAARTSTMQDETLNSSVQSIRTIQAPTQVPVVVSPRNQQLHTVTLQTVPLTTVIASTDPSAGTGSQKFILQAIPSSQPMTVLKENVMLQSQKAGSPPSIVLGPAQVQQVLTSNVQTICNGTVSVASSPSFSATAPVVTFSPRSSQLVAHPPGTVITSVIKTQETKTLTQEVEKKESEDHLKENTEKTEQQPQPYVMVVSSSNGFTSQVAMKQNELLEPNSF
# Summary of the method: as §1
# EHF = biological target: T5, EHF (Homo sapiens, UniProt Q9NZC4 1-300); settings: protein: recombinant; tags: N-terminal GST; dsDNA, one strand shown
# T5 sequence: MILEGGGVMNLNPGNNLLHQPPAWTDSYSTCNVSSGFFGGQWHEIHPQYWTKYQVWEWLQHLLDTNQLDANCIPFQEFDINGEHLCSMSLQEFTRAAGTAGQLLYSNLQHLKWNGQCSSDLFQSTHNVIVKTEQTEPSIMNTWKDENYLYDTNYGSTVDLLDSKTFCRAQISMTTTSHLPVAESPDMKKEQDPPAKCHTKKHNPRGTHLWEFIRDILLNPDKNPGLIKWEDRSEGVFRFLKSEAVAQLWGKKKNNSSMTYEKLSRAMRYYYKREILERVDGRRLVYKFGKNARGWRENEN
# Summary of the method: as §1
# SPI1 = SPI1 (Homo sapiens, UniProt P17947 1-270); settings: protein: recombinant; tags: N-terminal GST; dsDNA, one strand shown
# Summary of the method: as §1
# SPIB = SPIB (Homo sapiens, UniProt Q01892 1-262); settings: protein: recombinant; tags: N-terminal GST; dsDNA, one strand shown
# Sequence of SPIB (Q01892 whole entry): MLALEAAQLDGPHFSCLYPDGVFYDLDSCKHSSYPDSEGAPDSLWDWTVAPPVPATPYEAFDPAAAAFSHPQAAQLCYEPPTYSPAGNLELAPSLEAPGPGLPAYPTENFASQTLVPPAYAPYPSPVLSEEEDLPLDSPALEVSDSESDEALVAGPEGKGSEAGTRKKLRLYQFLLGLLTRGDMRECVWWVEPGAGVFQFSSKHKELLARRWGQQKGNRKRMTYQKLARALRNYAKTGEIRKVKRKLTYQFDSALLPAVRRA
# Summary of the method: as §1
# ELK3 = biological target: T6, ELK3 (Homo sapiens, UniProt P41970 1-407); settings: protein: recombinant; tags: N-terminal GST; dsDNA, one strand shown
# T6 sequence: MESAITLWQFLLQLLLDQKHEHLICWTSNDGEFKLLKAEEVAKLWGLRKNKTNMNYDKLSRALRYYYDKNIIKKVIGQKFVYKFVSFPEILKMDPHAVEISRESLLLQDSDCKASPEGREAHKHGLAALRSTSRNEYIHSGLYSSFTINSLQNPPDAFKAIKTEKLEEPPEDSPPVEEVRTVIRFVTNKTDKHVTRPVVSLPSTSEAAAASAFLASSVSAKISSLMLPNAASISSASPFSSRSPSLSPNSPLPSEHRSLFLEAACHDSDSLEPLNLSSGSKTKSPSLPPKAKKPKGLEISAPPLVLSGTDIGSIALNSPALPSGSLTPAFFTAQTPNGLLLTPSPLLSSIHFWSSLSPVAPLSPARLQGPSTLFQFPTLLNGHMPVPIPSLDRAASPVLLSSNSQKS
# Summary of the method: as §1
# FEV = biological target: T7, FEV (Homo sapiens, UniProt Q99581 1-238); settings: protein: recombinant; tags: N-terminal GST; dsDNA, one strand shown
# T7 sequence: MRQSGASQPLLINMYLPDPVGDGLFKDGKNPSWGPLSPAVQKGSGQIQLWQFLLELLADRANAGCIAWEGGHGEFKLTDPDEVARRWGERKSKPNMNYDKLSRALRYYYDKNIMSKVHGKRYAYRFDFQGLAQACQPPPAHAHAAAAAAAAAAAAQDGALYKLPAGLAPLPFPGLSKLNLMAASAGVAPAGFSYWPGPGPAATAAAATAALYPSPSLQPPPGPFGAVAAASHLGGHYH
# Summary of the method: as §1
# ETV5 = ETV5 (Homo sapiens, UniProt P41161 1-510); settings: protein: recombinant; tags: N-terminal GST; dsDNA, one strand shown
# Sequence of ETV5 (P41161 whole entry): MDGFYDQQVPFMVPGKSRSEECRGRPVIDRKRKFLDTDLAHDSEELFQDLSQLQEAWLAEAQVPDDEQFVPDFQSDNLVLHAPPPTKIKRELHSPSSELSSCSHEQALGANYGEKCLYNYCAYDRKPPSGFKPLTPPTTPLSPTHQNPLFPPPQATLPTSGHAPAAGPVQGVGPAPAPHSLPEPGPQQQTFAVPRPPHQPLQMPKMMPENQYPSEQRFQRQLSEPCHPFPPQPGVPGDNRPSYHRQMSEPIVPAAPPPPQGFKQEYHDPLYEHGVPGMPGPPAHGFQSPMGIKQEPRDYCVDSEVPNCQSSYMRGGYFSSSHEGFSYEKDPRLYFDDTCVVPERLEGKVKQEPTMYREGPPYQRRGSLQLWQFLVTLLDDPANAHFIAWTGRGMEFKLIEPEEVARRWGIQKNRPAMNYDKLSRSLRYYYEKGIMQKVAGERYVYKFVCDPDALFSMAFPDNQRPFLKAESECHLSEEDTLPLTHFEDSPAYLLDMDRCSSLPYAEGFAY
# Summary of the method: as §1
# HSF1 = HSF1 (Homo sapiens, UniProt Q00613 1-529); settings: protein: recombinant; tags: N-terminal GST; chain copies: 3; dsDNA, one strand shown
# Sequence of HSF1 (Q00613 whole entry): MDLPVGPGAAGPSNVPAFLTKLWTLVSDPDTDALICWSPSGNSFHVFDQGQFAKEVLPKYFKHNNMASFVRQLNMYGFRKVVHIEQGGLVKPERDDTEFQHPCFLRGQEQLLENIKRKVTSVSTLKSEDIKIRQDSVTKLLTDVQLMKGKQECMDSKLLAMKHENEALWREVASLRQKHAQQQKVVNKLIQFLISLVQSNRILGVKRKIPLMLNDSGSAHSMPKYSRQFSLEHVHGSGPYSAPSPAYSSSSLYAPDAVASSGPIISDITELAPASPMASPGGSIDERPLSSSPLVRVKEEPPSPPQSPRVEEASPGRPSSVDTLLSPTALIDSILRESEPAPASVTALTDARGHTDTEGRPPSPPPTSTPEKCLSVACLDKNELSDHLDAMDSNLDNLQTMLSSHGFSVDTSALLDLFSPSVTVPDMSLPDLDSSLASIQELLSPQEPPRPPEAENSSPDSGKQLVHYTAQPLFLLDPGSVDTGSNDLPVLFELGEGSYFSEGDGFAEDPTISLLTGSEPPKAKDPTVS
# Summary of the method: as §1
# SPIC = biological target: T8, SPIC (Homo sapiens, UniProt Q8N5J4 1-248); settings: protein: recombinant; tags: N-terminal GST; dsDNA, one strand shown
# T8 sequence: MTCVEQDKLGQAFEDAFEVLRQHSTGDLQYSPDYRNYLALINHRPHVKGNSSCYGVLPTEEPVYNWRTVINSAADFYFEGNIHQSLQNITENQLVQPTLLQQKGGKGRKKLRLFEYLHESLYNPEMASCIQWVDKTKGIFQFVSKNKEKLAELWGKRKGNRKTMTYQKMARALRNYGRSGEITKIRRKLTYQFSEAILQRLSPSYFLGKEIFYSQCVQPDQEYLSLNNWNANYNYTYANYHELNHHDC
# Summary of the method: as §1
# ELF4 = ELF4 (Homo sapiens, UniProt Q99607 1-663); settings: protein: recombinant; tags: N-terminal GST; dsDNA, one strand shown
# Sequence of ELF4 (Q99607 whole entry): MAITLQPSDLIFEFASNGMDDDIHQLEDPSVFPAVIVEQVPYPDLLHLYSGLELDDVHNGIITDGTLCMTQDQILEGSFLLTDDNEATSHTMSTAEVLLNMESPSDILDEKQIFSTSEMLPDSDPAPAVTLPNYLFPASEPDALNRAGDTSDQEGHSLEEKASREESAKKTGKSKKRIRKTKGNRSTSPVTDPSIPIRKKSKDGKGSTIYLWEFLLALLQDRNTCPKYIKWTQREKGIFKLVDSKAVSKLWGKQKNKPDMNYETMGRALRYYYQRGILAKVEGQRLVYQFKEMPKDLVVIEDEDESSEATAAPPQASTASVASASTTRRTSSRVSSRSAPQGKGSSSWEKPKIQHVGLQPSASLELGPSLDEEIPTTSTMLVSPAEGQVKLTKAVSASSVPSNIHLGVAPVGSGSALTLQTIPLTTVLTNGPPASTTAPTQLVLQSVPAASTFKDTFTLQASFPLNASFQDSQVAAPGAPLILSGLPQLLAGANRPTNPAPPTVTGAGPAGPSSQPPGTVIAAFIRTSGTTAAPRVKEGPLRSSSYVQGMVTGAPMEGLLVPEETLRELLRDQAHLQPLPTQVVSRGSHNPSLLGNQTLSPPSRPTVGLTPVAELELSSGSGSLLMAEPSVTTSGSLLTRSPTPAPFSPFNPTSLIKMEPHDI
# Summary of the method: as §1
# ELK4 = biological target: T9, ELK4 (Homo sapiens, UniProt P28324-2 1-405); settings: protein: recombinant; tags: N-terminal GST; dsDNA, one strand shown
# T9 sequence: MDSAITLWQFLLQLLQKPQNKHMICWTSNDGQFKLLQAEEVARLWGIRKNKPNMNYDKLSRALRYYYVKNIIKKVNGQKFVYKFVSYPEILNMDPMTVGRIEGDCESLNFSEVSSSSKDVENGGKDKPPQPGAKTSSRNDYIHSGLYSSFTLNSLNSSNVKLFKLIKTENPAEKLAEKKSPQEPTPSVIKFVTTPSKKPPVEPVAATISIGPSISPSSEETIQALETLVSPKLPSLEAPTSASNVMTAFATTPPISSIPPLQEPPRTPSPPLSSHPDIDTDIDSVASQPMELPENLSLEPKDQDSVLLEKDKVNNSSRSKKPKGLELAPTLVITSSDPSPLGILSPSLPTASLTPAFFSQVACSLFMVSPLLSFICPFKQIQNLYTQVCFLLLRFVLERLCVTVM
# Summary of the method: as §1
# ETV2 = biological target: T10, ETV2 (Homo sapiens, UniProt O00321 1-342); settings: protein: recombinant; tags: N-terminal GST; dsDNA, one strand shown
# T10 sequence: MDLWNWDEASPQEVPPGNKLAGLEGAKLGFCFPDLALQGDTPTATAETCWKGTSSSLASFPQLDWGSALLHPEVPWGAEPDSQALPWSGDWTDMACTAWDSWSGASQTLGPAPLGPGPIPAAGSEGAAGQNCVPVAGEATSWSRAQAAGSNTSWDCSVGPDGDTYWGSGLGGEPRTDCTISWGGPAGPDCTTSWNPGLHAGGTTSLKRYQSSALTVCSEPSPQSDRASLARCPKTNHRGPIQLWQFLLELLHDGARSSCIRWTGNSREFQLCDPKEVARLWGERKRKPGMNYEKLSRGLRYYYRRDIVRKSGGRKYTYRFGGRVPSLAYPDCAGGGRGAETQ
# Summary of the method: as §1
# ELF3 = biological target: T11, ELF3 (Homo sapiens, UniProt P78545 1-371); settings: protein: recombinant; tags: N-terminal GST; dsDNA, one strand shown
# T11 sequence: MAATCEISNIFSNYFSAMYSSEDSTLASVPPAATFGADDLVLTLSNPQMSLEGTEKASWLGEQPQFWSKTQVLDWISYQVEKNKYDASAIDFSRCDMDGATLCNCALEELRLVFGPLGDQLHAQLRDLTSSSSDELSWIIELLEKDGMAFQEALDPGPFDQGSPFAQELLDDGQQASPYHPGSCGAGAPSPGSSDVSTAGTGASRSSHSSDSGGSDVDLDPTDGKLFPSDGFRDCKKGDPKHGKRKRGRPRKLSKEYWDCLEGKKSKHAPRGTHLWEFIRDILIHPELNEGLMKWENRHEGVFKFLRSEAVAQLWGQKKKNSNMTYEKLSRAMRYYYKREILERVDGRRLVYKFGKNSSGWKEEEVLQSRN
# Summary of the method: as §1
# CRX = CRX (Homo sapiens, UniProt O43186 1-299); settings: protein: recombinant; tags: N-terminal GST; dsDNA, one strand shown
# Sequence of CRX (O43186 whole entry): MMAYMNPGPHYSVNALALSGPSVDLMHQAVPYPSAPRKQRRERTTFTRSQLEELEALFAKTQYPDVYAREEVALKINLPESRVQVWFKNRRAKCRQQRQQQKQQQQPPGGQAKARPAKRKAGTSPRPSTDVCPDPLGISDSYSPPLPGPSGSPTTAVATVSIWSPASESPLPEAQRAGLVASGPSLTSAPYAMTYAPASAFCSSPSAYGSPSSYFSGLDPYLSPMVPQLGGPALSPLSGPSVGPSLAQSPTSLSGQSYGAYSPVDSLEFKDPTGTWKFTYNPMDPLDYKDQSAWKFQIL
# Summary of the method: as §1
# ETV1 = ETV1 (Homo sapiens, UniProt P50549 1-477); settings: protein: recombinant; tags: N-terminal GST; dsDNA, one strand shown
# Sequence of ETV1 (P50549 whole entry): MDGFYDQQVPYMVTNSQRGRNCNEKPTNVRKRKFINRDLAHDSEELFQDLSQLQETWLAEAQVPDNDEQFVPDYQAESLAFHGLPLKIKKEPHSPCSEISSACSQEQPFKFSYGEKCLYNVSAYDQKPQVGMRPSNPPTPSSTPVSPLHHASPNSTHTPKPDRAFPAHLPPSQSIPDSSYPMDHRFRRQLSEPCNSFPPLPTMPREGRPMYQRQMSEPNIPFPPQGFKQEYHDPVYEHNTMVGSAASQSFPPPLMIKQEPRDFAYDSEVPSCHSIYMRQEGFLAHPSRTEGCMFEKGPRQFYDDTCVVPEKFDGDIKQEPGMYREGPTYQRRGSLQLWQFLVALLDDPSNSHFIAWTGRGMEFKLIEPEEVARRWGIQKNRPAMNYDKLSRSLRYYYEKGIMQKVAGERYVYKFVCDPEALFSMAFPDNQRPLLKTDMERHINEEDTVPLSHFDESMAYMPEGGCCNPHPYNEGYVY
# Summary of the method: as §1
sequence,measurement,setting,value
AACGAT,binding signal,FLI1,"1.28 fold enrichment (6-mer frequency, TF over GST control)"
same,binding signal,ELK1,"1.16 fold enrichment (6-mer frequency, TF over GST control)"
same,binding signal,GABPA,"1.13 fold enrichment (6-mer frequency, TF over GST control)"
same,binding signal,ERG,"1.21 fold enrichment (6-mer frequency, TF over GST control)"
same,binding signal,ELF1,"1.24 fold enrichment (6-mer frequency, TF over GST control)"
same,binding signal,EHF,"1.17 fold enrichment (6-mer frequency, TF over GST control)"
same,binding signal,SPI1,"1.17 fold enrichment (6-mer frequency, TF over GST control)"
same,binding signal,SPIB,"1.21 fold enrichment (6-mer frequency, TF over GST control)"
same,binding signal,ELK3,"1.24 fold enrichment (6-mer frequency, TF over GST control)"
same,binding signal,FEV,"1.15 fold enrichment (6-mer frequency, TF over GST control)"
same,binding signal,ETV5,"1.22 fold enrichment (6-mer frequency, TF over GST control)"
same,binding signal,HSF1,"1.32 fold enrichment (6-mer frequency, TF over GST control)"
same,binding signal,SPIC,"1.19 fold enrichment (6-mer frequency, TF over GST control)"
same,binding signal,ELF4,"1.17 fold enrichment (6-mer frequency, TF over GST control)"
same,binding signal,ELK4,"1.15 fold enrichment (6-mer frequency, TF over GST control)"
same,binding signal,ETV2,"1.35 fold enrichment (6-mer frequency, TF over GST control)"
same,binding signal,ELF3,"1.08 fold enrichment (6-mer frequency, TF over GST control)"
same,binding signal,CRX,"1.38 fold enrichment (6-mer frequency, TF over GST control)"
same,binding signal,ETV1,"1.19 fold enrichment (6-mer frequency, TF over GST control)"
